Measurements: PubChem BioAssay (EPA / NIEHS)
Active and inactive are the calls of the source. How the source made its calls: active means hit-call score of the fitted dose curve at least 0.9, where 1 is the maximum; inactive means score below 0.9.

Each compound was assayed on Signal transducer and activator of transcription 3 (Homo sapiens) (UniProt P40763) (assay: LTEA_HepaRG_STAT3: Life Technologies and Expression Analysis (LTEA) Assay for Signal transducer and activator of transcription (STAT3) using HepaRG (AID 2283529)). Conditions: mRNA level, 48 h; actives raise or lower the signal.
Procedure: LTEA_HepaRG is a cell based, multiplexed-readout assay that uses HepaRG, a human liver cell line, with measurements taken at 48 hours after chemical dosing on a 96-well plate.LTEA_HepaRG_STAT3 is one of 102 assay component(s) measured in the LTEA HepaRG cell culture assay. It is a marker of Cell proliferation, survival, death.Data from the assay component LTEA_HepaRG_STAT3 was analyzed into 1 endpoint. This assay endpoint, LTEA_HepaRG_STAT3, was analyzed with bidirectional fitting relative to DMSO as the negative control and baseline of activity. Using a type of inducible reporter, measures of mRNA induction for gain or loss-of-signal activity can be used to understand regulation of transcription factor activity. To generalize the intended target to other relatable targets, this assay endpoint is annotated to the dna binding intended target family, where the subfamily is stat protein.
A total of 1060 chemcials from the ToxCast library were tested in eight-point concentration-response experiments. Cell culture and cytotoxicity assays were conducted at Thermo Fisher Scientific's Custom Services facility (Madison, WI). A single lot of human HepaRG cells (Thermo Fisher Scientific, Frederick, MD) was used for the cell culture experiments. 96-well format collagen type I coated plates of human HepaRG cells were prepared using established methods. Briefly, cryopreserved HepaRG cells were thawed, plated at a density of approximately 100,000 cells/well in HepaRG Thaw, Plate, and General Purpose media (HPRG770, Thermo Fisher Scientific), and incubated for 48 hours. 0.5% DMSO was selected as vehicle control to balance the requisite need of DMSO in HepaRG cultures to maintain differentiation (for example, baseline metabolism, proportions of hepatocytes vs. cholangiocytes), while enabling further hepatic receptor pathway activation (for example, PXR and CAR) in response to chemical exposure. 48 hours after plating, the culture medium was replaced with HepaRG Serum-Free Incudtion Media. Cells were exposed to each test chemical in duplicate and maintained in CO2 incubators for another 48 hours. Chemical plates were thawed to room temperature and 200x concentrations of treatment groups were prepared. 8-point conentration-reponse curves were made with the highest exposure at 100 uM, followed by half-log dilutions, all in 0.5% DMSO. Each test plate contained variouse controls, induction positive controls (1mM phenobarbital), cytotoxicity positive controls ([…] aflatoxin B1), vehicle controls (0.5% DMSO), and total lysis controls (0.5% DMSO). Cell morphology images were taken using an Essen IncuCyte FLR automated microscope, with six 96-well plates imaged in about 24 minutes. Images were captured and exported and JPEG files. Spent culture media was transfered to black-well plates for the LDH assay, and remaining media was sorted at -80 C for later use. Cells were treated with RLT buffer and frozen until shipped for gene expression analysis. Total RNA was isolated from the cell suspension in 75 uL of Buffer RLT (Qiagen, Germantown, MD 20874) by Quintiles/Expression Analysis (Durham, NC) using a custom isolation procedure. Total RNA from each plate well was transferred to a preamplification plate. Fluidigm's 96.96 Dynamic ArrayTM (Fluidigm, Amsterdam, the Netherlands) technology was used for gene expression analyses by quantitative reverse transcription polymerase chain reaction (qRT-PCR, performed by Quintiles/Expression Analysis, Durham, NC)89. Standard TaqManTM Assays (Applied Biosystems/ThermoFisher Scientific, Foster City, CA) were used to assess the expression of 93 genes selected based on their selectivity and sensitivity to important hepatic receptors known to be modulated by environmental chemicals; importance in human hepatocyte functionality; and hepatotoxicity. […]

Chain of Signal transducer and activator of transcription 3 (Homo sapiens) (P40763 whole entry, looked up): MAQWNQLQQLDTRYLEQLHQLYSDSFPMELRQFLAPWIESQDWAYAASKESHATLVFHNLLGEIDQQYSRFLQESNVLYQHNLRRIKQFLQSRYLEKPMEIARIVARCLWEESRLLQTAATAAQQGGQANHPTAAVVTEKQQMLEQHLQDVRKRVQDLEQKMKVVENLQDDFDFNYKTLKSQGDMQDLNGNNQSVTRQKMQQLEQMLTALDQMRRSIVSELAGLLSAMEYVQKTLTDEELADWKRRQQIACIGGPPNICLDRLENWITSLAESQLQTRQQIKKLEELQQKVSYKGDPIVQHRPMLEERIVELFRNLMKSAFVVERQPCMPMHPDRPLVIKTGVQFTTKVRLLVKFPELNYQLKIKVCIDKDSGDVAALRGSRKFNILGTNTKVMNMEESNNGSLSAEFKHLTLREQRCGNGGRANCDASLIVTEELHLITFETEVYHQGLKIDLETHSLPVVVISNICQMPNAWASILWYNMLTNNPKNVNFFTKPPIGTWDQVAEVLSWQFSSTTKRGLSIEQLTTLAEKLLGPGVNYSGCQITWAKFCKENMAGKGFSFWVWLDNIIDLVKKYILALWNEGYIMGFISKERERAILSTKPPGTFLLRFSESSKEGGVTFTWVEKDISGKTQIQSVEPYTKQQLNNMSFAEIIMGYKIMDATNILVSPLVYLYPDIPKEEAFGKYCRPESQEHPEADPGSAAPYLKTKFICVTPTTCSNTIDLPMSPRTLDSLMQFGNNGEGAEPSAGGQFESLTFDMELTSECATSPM

outcome, inactive:
CC[C@H]1CC[C@H](NCc2cc3c(cc2OC)[C@H]2C[C@H]2C(=O)N3C)[C@H](c2ccccc2)N1
Cn1c(=O)cc(Oc2ccc(F)cc2F)c2cnc(NCC(C)(C)O)nc21
C[C@](N)(Cc1ccc(O)c(O)c1)C(=O)O
CC(C)=CCCC(C)=CC=O
CCN(C(=O)c1cc(C)cc(OC[C@H](C)Nc2ccncc2)c1)C(C)C
On1ccccc1=S
O=C(O)CCN(C1(C(=O)NO)CCCC1)S(=O)(=O)c1ccc(Oc2ccc(F)cc2)cc1
CCOC(=O)COc1ccc2c(c1)CC(NCC(O)c1cccc(Cl)c1)CC2 (stereo not given)
COc1ccc2sc(C(=O)Nc3nnn[nH]3)c(OC(C)C)c2c1
O=c1[nH]c2ccc(S(=O)CCN3CCC(Cc4ccc(F)cc4)CC3)cc2o1 (stereo not given)
CCOCCOCCOCCO
CC(C)(O)c1coc(S(=O)(=O)NC(=O)Nc2c3c(cc4c2CCC4)CCC3)c1
COc1cccc(-c2ccc(/C=C\CN3CCCCCC3)cc2Cl)c1
CC1=CC(=O)CC(C)(C)C1
COC(=O)c1ccccc1O
CCCC(=O)OCC
CC(=O)OC[C@H]1O[C@@](COC(C)=O)(O[C@H]2O[C@H](COC(C)=O)[C@@H](OC(C)=O)[C@H](OC(C)=O)[C@H]2OC(C)=O)[C@@H](OC(C)=O)[C@@H]1OC(C)=O
COc1ccc(-n2nc(C(F)F)cc2-c2ccc(S(C)=O)cc2)cc1 (stereo not given)
CCCCCCCCCCCCCCCO
Nc1nc2ncc(CNc3ccc(C(=O)N[C@@H](CCC(=O)O)C(=O)O)cc3)nc2c(=O)[nH]1
COC(=O)CC(=O)OC
C=CCCCCCCCCC(=O)O
Cc1ccc(C)c(O)c1
O=C(O)c1cc(N=Nc2ccc(S(=O)(=O)Nc3ccccn3)cc2)ccc1O
COCCOc1cc2cc(C(=O)NC3CCN(C(C)C)CC3)n(CC(=O)Nc3ccc(Cl)cn3)c2cn1
Cc1c(-c2cccnc2)c2ccccc2n1CCCCC(=O)O
CCCCC(CC)COC(=O)c1ccc(C(=O)OCC(CC)CCCC)cc1 (stereo not given)
Cc1[nH]cnc1C[C@H]1CCc2c(C)c3ccccc3n2C1=O
COC(=O)c1c(Cl)c(Cl)c(C(=O)OC)c(Cl)c1Cl
CNS(=O)(=O)c1cc(C(=O)N2CCC(CCN3C4CCC3CC(n3c(C)nc5ccccc53)C4)(c3cccc(F)c3)CC2)c(Cl)cc1F (stereo not given)
Nc1ccc(Nc2ccccc2)cc1
O=C(CCCCCCCCc1cccnc1)N1CCC(C=C(c2ccccc2)c2ccccc2)CC1
Oc1ccc2c(c1)-c1ccccc1C2
CC(C)=CCC/C(C)=C/CO
Nc1cccc(N)c1
CC[C@H]1OC(=O)[C@H](C)[C@@H](O[C@H]2C[C@@](C)(OC)[C@@H](O)[C@H](C)O2)[C@H](C)[C@@H](O[C@@H]2O[C@H](C)C[C@H](N(C)C)[C@H]2O)[C@](C)(O)C[C@@H](C)C(=O)[C@H](C)[C@@H](O)[C@]1(C)O
CNCc1ccc(NC(=O)c2c[nH]c3c2C(=O)CCC3)cc1
O=C1OC(=O)C2C3C=CC(C3)C12 (stereo not given)
O=C(O)c1cccc(Oc2ccccc2)c1

AC50, active:
CCOc1cccc(-n2cc(C(=O)N3CCN(c4cc(C(=O)O)c5ccccc5c4)CC3)nc2-c2ccc(C)cc2)c1 50 µM
